# Experimental data as given in ChEMBL document CHEMBL3433997, “St. Jude Leishmania screening dataset” (2016).
# Assays:
# Type in all cases: functional
# [1] = biological target: Solute carrier family 2, facilitated glucose transporter member 1 (Homo sapiens) (UniProt P11166); experiment: ST_JUDE_LEISH: Cytotoxicity at 2uM final concentration against transgenic Leishmania Mexicana promastigotes LmGLUT1 that are glucose transport deficient and complemented with the human glucose transporter GLUT1. Activity is measured by DNA content using SYBR green in vitro
# [2] = biological target: Hexose transporter 1 (Plasmodium falciparum) (UniProt O97467); experiment: ST_JUDE_LEISH: Cytotoxicity at 2uM final concentration against transgenic Leishmania Mexicana promastigotes LmPfHT that are glucose transport deficient and complemented with the Plasmodium falciparum hexose transporter. Activity is measured by DNA content using SYBR green in vitro
# [3] = biological target: Glucose transporter (Leishmania mexicana) (UniProt O61059); experiment: ST_JUDE_LEISH: Cytotoxicity at 2uM final concentration against transgenic Leishmania Mexicana promastigotes LmGT2 that are glucose transport deficient and complemented with the L. Mexicana glucose transporter 2. Activity is measured by DNA content using SYBR green in vitro
# Chain of Solute carrier family 2, facilitated glucose transporter member 1 (Homo sapiens) (P11166 whole entry): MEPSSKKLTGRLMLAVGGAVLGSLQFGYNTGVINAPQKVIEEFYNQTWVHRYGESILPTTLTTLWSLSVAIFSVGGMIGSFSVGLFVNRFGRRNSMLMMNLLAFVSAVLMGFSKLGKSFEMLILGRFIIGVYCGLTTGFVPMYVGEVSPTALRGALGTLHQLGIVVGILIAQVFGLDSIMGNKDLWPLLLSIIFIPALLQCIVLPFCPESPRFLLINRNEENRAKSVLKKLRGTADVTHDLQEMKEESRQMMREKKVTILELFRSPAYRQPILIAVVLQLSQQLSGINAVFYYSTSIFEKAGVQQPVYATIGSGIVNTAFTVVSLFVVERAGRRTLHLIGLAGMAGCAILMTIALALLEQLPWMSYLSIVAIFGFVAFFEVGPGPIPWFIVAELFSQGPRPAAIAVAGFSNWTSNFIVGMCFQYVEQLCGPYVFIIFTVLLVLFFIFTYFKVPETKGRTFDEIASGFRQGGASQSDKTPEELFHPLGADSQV
Structure (SMILES),inhibition [1] [%],inhibition [2] [%],inhibition [3] [%]
O=C(Nc1ccc(C(F)(F)F)cc1)c1ccc(S(=O)(=O)NC2CCCN(CC3CCCCC3)C2)cc1 (stereo not drawn),6.6,4.53,4.45
COc1ccc2nccc([C@@H](O)CN3CCC(NCc4ccc5c(c4)sc(=O)n5C)CC3)c2c1,-0.15,0.84,-1.7
FC(F)(F)c1ccc2[nH]c(-c3ccc(-c4ccc(CN5CCN(c6ccncc6)CC5)cc4)cc3)nc2c1,77.4,85.7,69
O=C(NCCNc1ccnc(Nc2ccc(F)cc2)n1)Nc1ccccc1F,2.71,1.86,-2.84
c1ccc2oc(-c3cc4ccncc4cc3OC3CCNCC3)cc2c1,-1.3,-3.57,-3.28
O=C(c1ccc(Br)o1)N1N=C(c2cccs2)CC1c1ccc(Br)cc1 (stereo not drawn),5.77,7.79,3.94
CCOC(=O)NC1=NC(C)(C)N(OCc2cccc3c2ccc2ccccc23)C(NC(=O)OCC)=N1,10.7,11.1,10.3
NS(=O)(=O)c1cccc(N/C=C2\C(=O)Nc3ccc(S(=O)(=O)Cc4c(Cl)cccc4Cl)cc32)c1,4.04,0.57,3.06
COc1cccc2c(NN=Cc3cccc(Cl)c3)cc(C)nc12,-0.65,0.14,1.05
CC(C)CCN1CCCN(Cc2cccc(NC(=O)c3ccc(Cl)c(Cl)c3)c2)CC1,-1.69,-1.38,-3.74
NC1CCN(Cc2cccc(-c3csc(-c4nc5ccccc5[nH]4)c3)c2)C1 (stereo not drawn),2.21,1.55,4.6
O=C(Nc1ccc(C(F)(F)F)cc1)c1ccc(S(=O)(=O)NC2CCN(Cc3ccccc3)C2)cc1 (stereo not drawn),5.58,5.18,2.71
O=S(=O)(NCCN1CCCC1)c1cccc(-c2ccc(CNC3Cc4ccccc4C3)cc2)c1,30.3,16.9,8.14
COc1cc2nc(N3CCC(CNC(=O)c4ccc(-c5ccc(C(=O)N(C)C)cc5)cc4)CC3)nc(N)c2cc1OC,1.96,0.11,1.75
O=C(NC1CC1)c1cnc(N2CCC(COc3cccc(F)c3)CC2)c(Cl)c1,1.83,2.54,0.22
Fc1ccc2[nH]c(-c3cccc(-c4cccc(CNCC5CCCO5)c4)c3)nc2c1 (stereo not drawn),-0.33,-0.14,-1.55

Structure (SMILES),inhibition [1] [%],inhibition [2] [%],inhibition [3] [%]
O=C(NC1CC1)c1ccc(N2CCCCN2CCc2ccccc2)c(C(F)(F)F)c1,10.5,19.8,5.87
O=C(NC1CCN(CC2(c3ccccc3)CCCC2)CC1)c1n[nH]cc1Cl,0.19,0.32,-0.85
O=C(NCCCCN1CCC(c2ccc(C(F)(F)F)cc2C(F)(F)F)CC1)c1ccc(NC(=O)c2ccc(Cl)cc2)cc1,0.67,3.98,-1.54
CS(=O)(=O)CCNCc1cc(-c2cc3ncnc(Nc4ccc(OCc5cccc(F)c5)c(Cl)c4)c3s2)cs1,5.58,6.19,5.4
COc1cc(Cc2cnc(N)nc2N)cc(OCCCS(=O)(=O)O)c1OC,4.25,2.33,3.36
CC(Cc1ccc(OCCN2CCN(c3ccccc3)CC2)cc1)NCC(O)c1cccc(Cl)c1F (stereo not drawn),2.22,0.09,1.85
c1ccc2c(CNCCCN3CCN(CCCNCc4c5ccccc5cc5ccccc45)CC3)c3ccccc3cc2c1,10.3,4,0.34
CN(C)CCNC(=O)c1ccc2c(c1)ncn2-c1cc(OCc2ccccc2C(F)(F)F)c(C(N)=O)s1.CN(C)CCNC(=O)c1ccc2ncn(-c3cc(OCc4ccccc4C(F)(F)F)c(C(N)=O)s3)c2c1,2.32,1.7,1.86
Cc1ccc(NC(=O)Nc2ccc(I)c(OCCN(C)C)c2)cc1Cl,10.6,7.2,5.01
CN(C)C1CCN(Cc2ccc(N3CCN(Cc4cccc5[nH]ccc45)CC3)nc2)CC1,2.41,1.46,2.99
c1cc(CNCCN2CCNCC2)cc(-c2ccc(-c3nc4ccccc4[nH]3)cc2)c1,18.3,16.8,13.2
CCN(CC)CCN(Cc1ccc(-c2ccc(C(F)(F)F)cc2)cc1)C(=O)Cn1c(CCc2cccc(C#N)c2)nc(=O)c2ccccc21,2.68,1.83,2.44
COc1ccc2ncc(F)c(CCN3CC(O)C(CNCc4ccc5ccccc5c4)C3)c2n1 (stereo not drawn),15.5,16.6,6.63
CCN(CC)CCN(Cc1ccc(-c2ccc(Cl)s2)cc1)C(=O)Cn1c(CCc2cccc(F)c2F)nc(=O)c2ccccc21,3.75,3.7,2.15
Cc1[nH]c(C)c(-c2ccc(OCc3ccc(OC(F)(F)F)cc3)nc2)c(=O)c1Br,8.89,13.8,3.44
